Source: PubChem BioAssay (National Center for Advancing Translational Sciences (NCATS))
HT1080NT lethal: kills 2HG-producing HT-1080-NT fibrosarcoma cells; Potency, µM (top dose mostly 46.1 µM), without a hit: at the highest dose activity, negative = less viability, usual class: cytotoxic; HT-1080-NT fibrosarcoma viability, CellTiter-Glo ATP luminescence, 48 h; 360,000 tested, 1.6% active; AID 686970;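 further: NT is the 2HG producing partner of a matched IDH1 knockdown line; potency means the concentration at half of the fitted maximal effect; 0% = DMSO-treated cells and -100% = media-only wells without cells; nearly all actives have a fitted effect of over 55% in size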
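A 48-hour cytotoxicity screen used HT-1080-NT cells plated 2 hours before compound delivery. ATP-based CellTiter-Glo luminescence measured viability, normalized to DMSO and no-cell controls.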
KB-V1 MDR tox: kills drug-selected multidrug resistant KB-V1 cells | KB-V1 MDR cells viability, CellTiter-Glo, 72 h | Potency, µM (series often up to 46.1 µM), usual class: cytotoxic | 400,000 tested, 3.4% active | AID 1347076; further: potency means the concentration at half of the fitted maximal effect; nearly all actives have a fitted effect of over 60% in size
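Luminescent ATP read-out (CellTiter-Glo, 10 min) measures survival of drug-selected KB-V1 MDR cells after 72 h, 37 degrees C compound exposure. Medium: phenol-red-free DMEM, 10% FBS. Values from fitted concentration-response curves.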
HT1080 IDH1KD tx: toxicity to HT-1080 IDH1 knockdown cells (counter line); HT-1080 IDH1 knockdown viability, ATP luminescence, 48 h; Potency, µM (doses to about 46.1 µM), inactives show at the highest dose activity, negative = toxicity, actives largely listed as cytotoxic; 360,000 tested, 2% active;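 further: potency means the concentration at half of the fitted maximal effect; 0% = DMSO wells and -100% = cell-free medium wells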
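Luminescent ATP read-out (CellTiter-Glo, 10 min at room temperature) after 48 h compound exposure at 37 °C gave viability of IDH1-knockdown HT-1080 cells. Activity was normalised to DMSO and cell-free wells, then fitted as concentration-response curves.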
KB-3-1 cytotox: KB-3-1 parental cell cytotoxicity; Potency, µM (doses to about 46.1 µM), usual class: cytotoxic; KB-3-1 viability, CellTiter-Glo ATP luminescence, 72 h; 400,000 tested, 1.4% active; further: potency means the concentration at half of the fitted maximal effect; nearly all actives have a fitted effect of over 60% in size
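Screening of KB-3-1 cells (DMEM, 10% FBS, phenol-red free) ran from lowest to highest compound concentration; after 72 h at 37 °C viability was read luminescently and curves fitted.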
IL1B secr inh: inflammasome signaling inhibition, IL-1 beta readout; activity change, % at 57.5 µM; THP-1 LPS/ATP IL-1B secretion, AlphaLISA, 16 h; stronger effect = lower value; 360,000 tested, 4.7% active; in the data active means activity change below about -50%; inconclusive means mostly about -30% to -49%
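THP-1 cells pretreated 1 hr with compounds (up to 57.5 uM final), then stimulated with LPS (250 ng/mL final) plus ATP (1.25 mM final); secreted IL-1B measured by AlphaLISA after 16 hr, decreased signal indicating inhibition.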
Active calls of the source: *; i = inactive; ? = inconclusive; · = no result shown; ! = not active in a repeat; [ ] = another dose, or the depositor's remark. Hits are enriched below; roughly 8.8% of the tested compounds scored in any of these assays. Unless noted, the call rests on the fitted dose curve; in most records, active means well fitted curve in the direction sought with a large enough effect; inconclusive means small, poorly fitted or top-dose-only effect, or another doubt; inactive means no such curve, though single readings can be large; an effect the other way counts as inactive or inconclusive. Unless noted, on the % scale 0 is the no-effect control and ±100 the full control effect.

SMILES | HT1080NT lethal | KB-V1 MDR tox | HT1080 IDH1KD tx | KB-3-1 cytotox | IL1B secr inh
Cc1ccc(CN2CCCC2(C)C(=O)NC(C)C)cc1 (stereo not given) | 11% | i | 21% | i | 30
O=C(N/N=C/c1ccc2c(c1)OCO2)C1COc2ccccc2O1 (stereo not given) | ? | 10µM* | ? | i | 11
Cc1nnc(SCc2ccc([N+](=O)[O-])cc2)o1 | 9% | i | -4% | i | -2
O=C(NCCNC1CCC(c2ccccc2)CC1)c1ccc(F)cc1 (stereo not given) | 21µM* | ? | ? | i | -70*
COc1ccc(CN2CCN(c3ccc(F)cc3)CC2)c(OC)c1OC | 0% | 8.2µM* | -23% | ? | 9
COc1ccc(C(=O)NC(C)C2CC3CCC2C3)cc1 (stereo not given) | -17% | ? | 0% | i | 15
COc1ccc(C2=NOC(C(=O)NCc3cccs3)C2)cc1OC (stereo not given) | ? | 5.2µM* | 6.5µM* | 4.6µM* | 47
CCOC(=O)C1CCN(C(=O)CSc2c3c(nc4ccccc24)CCC3)CC1 | -12% | i | -14% | i | -130*
COc1ccc(NC(=O)c2cc(-c3cc(OC)c(OC)c(OC)c3)nc3ccccc23)cc1OC | -2% | 21µM* | -29% | ? | -10
CC1=C(C(=O)Nc2cc(Cl)ccc2C)C(c2ccccc2F)n2ncnc2N1 (stereo not given) | · | 18µM* | · | i | ·
O=C(Cn1c(=O)n(-c2ccccc2)c(=O)c2c3c(sc21)CCC3)c1ccc(Br)cc1 | · | i | · | i | ·
C=CCSC1=N/C(=C\c2ccc(C(=O)O)cc2)C(=O)S1 | 7% | i | 5% | i | 8
COC(=O)c1ccc(NC(=O)c2cc(-c3ccncc3)nc3ccccc23)cc1 | ? | i | ? | 23µM* | 42
CC(C)=CCC/C(C)=C/CNC(=O)C[C@H]1C[C@H](C(=O)N2CCCCC2)[C@@]2(C)c3[nH]c4cc(CCC(=O)N(C)C)ccc4c3CCN2C1=O | -2% | i | -21% | i | -68*
OC(CNc1nc(-c2cccnc2)nc2ccccc12)c1ccccc1 (stereo not given) | ? | ? | ? | i | -66*
COCC1CCCN(Cc2cn(Cc3ccccc3)nc2-c2cc3ccccc3o2)C1 (stereo not given) | ? | i | 16µM* | ? | -76*
Cc1ccc(C(=O)/C=C/c2ccccc2[N+](=O)[O-])cc1 | ? | i | ? | i | -57*
CCCc1cc(-c2nc(-c3ccc(Cl)cc3)cs2)ccn1 | -12% | 16µM* | 0% | i | 15
COc1ccc(S(=O)(=O)NC(=O)C2(C)CCN2C(=O)Cc2cc(C)cc(C)c2)cc1OC (stereo not given) | ? | i | 16% | i | 14
Cc1ccc(S(=O)(=O)N2CCC(C(=O)N/N=C/c3ccccc3[N+](=O)[O-])CC2)cc1 | 1% | 13µM* | -11% | i | -1
CCCNC(=O)c1ccc(C2SCC(=O)N2Cc2ccccc2)cc1 (stereo not given) | -3% | i | 9% | i | -2
O=C(CN1CCSC1=NCc1ccccc1)c1ccccc1 | -6% | i | 1% | i | -15
CCCCC[C@@H]1C=C(C(=O)O)[C@H](c2ccc3c(c2)OCO3)N1S(=O)(=O)c1ccc(C)cc1 | -9% | i | -9% | i | 49
CCOc1ccc(NC(=O)c2ccc3c(c2)CCN3S(=O)(=O)CC)cc1 | · | i | · | i | ·
CCOC(=O)/C(=N/Nc1ccccc1OC)N1CCCc2ccccc21 | -12% | i | -14% | i | -5
SMILES | HT1080NT lethal | KB-V1 MDR tox | HT1080 IDH1KD tx | KB-3-1 cytotox | IL1B secr inh
OCC[C@@H]1C[C@@H](O)[C@H](O)[C@@]2(Cc3ccccc3O2)O1 | 11% | i | 13% | i | 21
COC(=O)c1csc(C2OC(CO)C(O)C2O)n1 (stereo not given) | 2% | i | 1% | i | 27
O=C(/C=C/c1c(Cl)cccc1Cl)Nc1ccncc1 | 13% | i | -1% | ? | -60*
C[C@]12c3[nH]c4ccccc4c3CCN1C(=O)C(CC(=O)NCC13CC4CC(CC(C4)C1)C3)C[C@@H]2C(=O)N1CCCCC1 (stereo not given in full) | ? | i | ? | i | -64*
O=C(O)c1ccc(/C=N/Nc2nc3ccccc3[nH]2)cc1 | 2% | i | -3% | i | 13
COc1ccccc1C(CNC(=O)CN1C(=O)NC(C)(c2ccc3ccccc3c2)C1=O)N1CCCC1 (stereo not given) | -4% | i | 3% | i | -18
C#CCOCCOCCOCCNc1nc(N2CCN(C(=O)CCCCCCCCCCNC(=O)[C@H](CCCCN)n3cc(CCO)nn3)CC2)nc(N2CCN(C(=O)CCCCCCCCCCNC(=O)[C@H](CCCCN)n3cc(CCO)nn3)CC2)n1 | -6% | i | -2% | i | -55*
N=c1n(CCO)c2ccccc2n1Cc1ccc(Cl)cc1 | -28% | i | -16% | i | -52*
Cc1ccc(-c2nnc(N3CCN(c4ccccn4)CC3)c3ccccc23)cc1 | -28% | ? | ? | ? | -89*
COC(=O)C1=C(C)Nc2nnnn2C1c1ccccc1Cl (stereo not given) | 7% | i | 3% | i | 19
COC(=O)c1[nH]c2ccccc2c1NC(=O)CNC1CCCCC1 | 0% | 18µM* | 0% | i | 17
CCOC(=O)c1c(NC(=O)CSc2nnc(Cc3ccccc3)o2)sc(C(C)=O)c1C | -8% | 18µM* | -13% | i | -22
Cc1ccc(S(=O)(=O)N2CCC(C(=O)N/N=C/c3cccnc3)CC2)cc1 | -1% | i | -14% | i | 10
COc1ccc(-c2cc(NCCc3ccncc3)n3ncnc3n2)cc1 | -5% | i | 2% | i | -66*
CC1CCC(C(=O)NC(C(=O)OCC(=O)c2ccc(Br)cc2)C(C)C)CC1 (stereo not given) | · | i | · | i | ·
Cc1noc(C)c1COc1ccc(C(=O)NNC(=O)c2ccccc2F)cc1 | ? | i | 6.5µM* | ? | 18
CC1(C)Cc2c(cnn2-c2ccc(F)cc2)C(NC(=O)c2ccc(=O)oc2)C1 (stereo not given) | 1% | i | 4% | i | -1
COc1ccc([N+](=O)[O-])cc1NC(=O)CSCc1ccccc1 | -21% | i | -2% | i | 3
CCn1c(=NC(=O)C2COc3ccccc3O2)sc2c(OC)ccc(OC)c21 (stereo not given) | ? | 9.2µM* | 4% | i | -22
